Records with an inconclusive call do not appear. Active and inactive are the calls of the source. Calls come from the whole dose curve; as a rule, active = well fitted cell-killing curve with a large enough effect in the repeat runs; inconclusive = weak or mixed curves, or effect the other way; inactive = no such curve, though single readings can be large or run the other way. Where a SMILES comes first, the peptide text is derived from it.
Assay: qHTS assay to identify small molecule antagonists of the sonic hedgehog signaling (Shh) pathway - cell viability counter screen (AID 1259367); note: nearly all actives have a fitted effect of over 55% in size
Details: NIH/3T3 Gli1-Luc viability, CellTiter-Fluor, 24 h; series mostly up to 92.4 µM
Text: National Center for Advancing Translational Sciences [NCATS]
NIH Chemical Genomics Center [NCGC]
U.S. Environmental Protection Agency [EPA]
National Institutes of Environmental Health Sciences [NIEHS]
National Toxicology Program [NTP]
U.S. Food and Drug Administration [FDA]
The sonic hedgehog (Shh) pathway is essential for normal embryonic development. Dysregulation of the Shh pathway can cause severe developmental defects in organs. Therefore chemicals that interfere with the pathway are potential developmental toxicants. A cell line designated 3T3Gli1-Luc (DMB/OARSA/CFSAN/FDA, Laurel, MD), a NIH/3T3 derived clone containing stably integrated Gli1-Luc reporter is used to detect chemical interference of the Shh pathway, by changes in the expression of the firefly Luc gene under the control of the Gli1 transcriptional response element. This cell line was used to screen Tox21 libraries for identifying and prioritizing the potential developmental toxicants that interfere Shh pathway. Conditioned medium-stimulated mode was used to screen for chemicals inhibiting Shh signaling. The cytotoxicity of the compounds was tested in parallel by measuring the cell viability using CellTiter-Fluor assay system (Promega, Madison, WI) in the same wells.
Tox21 Assay Protocol Summary:
3T3 Gli1-Luc cells were dispensed at 2,000 per well in 5uL of culture medium into white solid bottom 1536-well plates (Greiner Bio-One, Monroe, NC) using a Multidrop Combi (Thermo Scientific, Waltham, MA) dispenser. The assay plates were incubated at 37 C and 5% CO2 for 4hr, and then 23nL of compounds dissolved in DMSO and positive control were transferred using a Pintool station (Wako, San Diego, CA). The compound transfer was followed by the addition of 1ul conditioned medium or assay buffer using two separate tips of Flying Reagent Dispenser (FRD, Aurora Discovery, San Diego, CA). The assay plates were incubated at 37C and 5% CO2 for 24hr. For viability read, after 23hr of compound treatment, 1uL of CellTiter-Fluor reagent (Promega Corporation, Madison, WI) was added to each well of the assay plates using Flying Reagent Dispenser (FRD, Aurora Discovery, San Diego, CA) and incubated the assay plates at 37C for 1hr. The fluorescence signal was quantified using a ViewLux plate reader (Perkin Elmer, Shelton, CT).
In the case of C/C=C(\C)C(C)=O, the outcome is reported as “inactive”. In the case of CCCCCc1cccc(=O)o1, the outcome is reported as “inactive”. With CC1CC(=O)CC(C)(C)C1 (stereo not given) the outcome was “inactive”. For C[Si]1(C)O[Si](C)(C)O[Si](C)(C)O[Si](C)(C)O[Si](C)(C)O1, the outcome was “inactive”. With CC1=C(C(=O)O)N2C(=O)[C@@H](NC(=O)[C@H](N)C3=CCC=CC3)[C@H]2SC1 the outcome was “inactive”. In the case of CC(=O)OC(C)=O, the outcome is reported as “inactive”. For CCCC(=O)OCCC(C)CCC=C(C)C (stereo not given), the outcome was “inactive”. In the case of CCO, the outcome is reported as “inactive”. For CC1(C)CC(OC(=O)CCCCCCCCC(=O)OC2CC(C)(C)NC(C)(C)C2)CC(C)(C)N1, the viability change, negative = cytotoxic was -5.84% [at 19 µM] (inactive). For O/N=C/C=N/O, the outcome was “inactive”. For CN(C)CCOC(=O)C(c1ccccc1)C1(O)CCCC1 (stereo not given), the outcome was “inactive”. With c1ccc2cnccc2c1 the outcome was “inactive”. For CO[C@@]1(NC(=O)Cc2cccs2)C(=O)N2C(C(=O)O)=C(COC(N)=O)CS[C@@H]21, the outcome was “inactive”. With Cc1c(NC(=O)c2cccnc2)c(=O)n(-c2ccccc2)n1C the outcome was “inactive”. With CC(=O)OCC(=O)Nc1cc(C#N)cc(NC(=O)COC(C)=O)c1Cl the outcome was “inactive”. In the case of CC(C)OC(=O)CCC(=O)OC(C)C, the outcome is reported as “inactive”. With COC(C)(OC)OC the outcome was “inactive”. For C[C@]12CCC(=O)C=C1CC[C@H]1[C@@H]3CC[C@](O)(C(=O)CO)[C@@]3(C)C[C@H](O)[C@@]12F, the outcome was “inactive”. With CNCCS(=O)(=O)O the outcome was “inactive”. For O=C1OCCO1, the outcome was “inactive”. With Cc1c(Cl)cccc1Cl the outcome was “inactive”. In the case of CCCCCCC1(C)CCC(=O)O1 (stereo not given), the outcome is reported as “inactive”. For O=C1NC(c2ccccc2)(c2ccccc2)C(=O)N1COP(=O)(O)O, the outcome was “inactive”. With Cc1ccc(C(C)NC(=O)[C@@H](NC(=O)OC(C)C)C(C)C)cc1 (stereo not given in full) the outcome was “inactive”. In the case of CC(C)Cn1cnc2c1c(=O)n(C)c(=O)n2C, the outcome is reported as “inactive”. With C=CCOC(=O)CCCCCC the outcome was “inactive”. With CN1C[C@@H]2C[C@H]1CN2c1cc2c(cc1F)c(=O)c(C(=O)O)cn2C1CC1 the viability change, negative = cytotoxic was 0.743% [at 19 µM] (inactive). In the case of CC(=O)N[C@@H](CO)C(=O)N[C@@H](CC(=O)O)C(=O)N[C@@H](CCCCN)C(=O)N1CCC[C@H]1C(=O)O (Ac-SDKP-OH), the outcome is reported as “inactive”. In the case of CC(C)C1OCCN1CCOC(=O)NCCCCCCNC(=O)OCCN1CCOC1C(C)C (stereo not given), the outcome is reported as “inactive”. In the case of CC(=O)O[C@@H]1CC2CCC1(C)C2(C)C (stereo not given in full), the outcome is reported as “inactive”. In the case of CN1CCOC(c2ccccc2)c2ccccc2C1 (stereo not given), the outcome is reported as “inactive”. For CCC(=O)c1c(O)cc(O)cc1O, the outcome was “inactive”. For CCCCCCCCCCCCCCC(=O)NC(CO)CCCCCCCCCCCCCC (stereo not given), the outcome was “inactive”. In the case of CCc1occc(=O)c1O, the outcome is reported as “inactive”. With CCN(CC)CCN the outcome was “inactive”. For COc1nc(N)nc2nc[nH]c12, the outcome was “inactive”. With COC(=O)c1ccccc1C(=O)O the outcome was “inactive”. In the case of O=C(O)CNC(=O)CNC(=O)CNC(=O)CSC(=O)c1ccccc1, the outcome is reported as “inactive”. In the case of COc1cc(/C=C/C(N)=O)cc(OC)c1OC, the outcome is reported as “inactive”. For CC(CO)(CO)CO, the outcome was “inactive”.
% is set by controls: 0 for no effect and ±100 for the full control effect.
